According to PubChem BioAssay AID1671192 (National Center for Advancing Translational Sciences (NCATS), 2021):
Results filed as inconclusive are left out. Calls of active or inactive are those of the source. The call rests on the fitted dose curve; in most records, active means well fitted curve in the direction sought with a large enough effect; inconclusive means small, poorly fitted or top-dose-only effect, or another doubt; inactive means no such curve, though single readings can be large or run the other way.

target: Polyunsaturated fatty acid lipoxygenase ALOX15 (Homo sapiens) (UniProt P16050); experiment: Counterscreen qHTS for inhibitors of human arachidonate 12S-lipoxygenase (ALOX12): ALOX15 Assay; details: purified ALOX15 enzyme activity; series mostly up to 110 µM
Sequence (P16050 whole entry, looked up): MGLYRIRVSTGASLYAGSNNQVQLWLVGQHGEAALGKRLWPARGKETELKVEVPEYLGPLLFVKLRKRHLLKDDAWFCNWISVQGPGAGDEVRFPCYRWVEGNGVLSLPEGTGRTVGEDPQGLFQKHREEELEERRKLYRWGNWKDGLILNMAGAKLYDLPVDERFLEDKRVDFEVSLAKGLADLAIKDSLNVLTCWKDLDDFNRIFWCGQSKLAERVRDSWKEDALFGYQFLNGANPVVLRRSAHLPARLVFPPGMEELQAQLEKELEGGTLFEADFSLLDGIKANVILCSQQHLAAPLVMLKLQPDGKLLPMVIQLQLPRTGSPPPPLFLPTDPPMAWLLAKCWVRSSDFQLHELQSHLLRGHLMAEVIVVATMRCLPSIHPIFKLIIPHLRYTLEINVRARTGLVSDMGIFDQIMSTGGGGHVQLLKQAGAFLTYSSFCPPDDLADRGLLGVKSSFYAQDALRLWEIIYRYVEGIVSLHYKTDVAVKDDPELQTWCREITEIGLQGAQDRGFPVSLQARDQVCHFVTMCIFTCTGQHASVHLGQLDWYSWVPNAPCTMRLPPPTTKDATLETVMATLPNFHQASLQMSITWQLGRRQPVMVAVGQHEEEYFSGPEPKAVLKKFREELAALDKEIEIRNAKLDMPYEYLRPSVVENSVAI
Method in brief: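 Purified human ALOX15 (15hLO-1) at 40 nM in 25 mM HEPES, 0.01% Triton X-100, pH 7.5, preincubated with compound 15 min at RT. Then 50 uM arachidonic acid for 30 min; hydroperoxide detected by Fe-xylenol orange as the 573/405 nm absorbance ratio.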

Structure (SMILES) | outcome
Cc1ccc(C(=O)N2CCC3(CC(C(C)C)=NO3)C2)cc1 (stereo not drawn) | inactive
O=C(c1ccccc1)N1Cc2ccccc2CC2(CCN(CC3CCNC3)C2)C1 (stereo not drawn) | inactive
C[S+](=O)([O-])N1Cc2ccccc2CC2(CCCN2CC2CCNCC2)C1 (stereo not drawn) | inactive
CN1CCC(C(=O)N2Cc3ccccc3CC3(CCCCN3CC3CCNCC3)C2)CC1 (stereo not drawn) | inactive
c1cc(NCCN2CCCC2)ccn1 | inactive
CC(=O)N1CCn2cc(C(=O)N3CCOCC3)nc2C1 | inactive
CN1CC(=O)N(C2CCCNCC2)Cc2c1ncnc2N1CCc2ccccc2C1 (stereo not drawn) | inactive
O=C(NC1CC1)c1cc(C2CC2)nc2onc(C3CCNCC3)c12 | inactive
CCOCCNc1ncnc2c1CN(C1CCCNCC1)C(=O)CN2C (stereo not drawn) | inactive
CNC(=O)c1cnn2c1CN(C(=O)c1ccccc1)CC2 | inactive
NCCC(=O)N1Cc2ccccc2CC2(CCCCN2CC2CCNCC2)C1 (stereo not drawn) | inactive
O=C1NC(=NC2CCCC2)C2(CCN(CC3CC3)C2)N1c1cccnc1 (stereo not drawn) | inactive
C[S+](=O)([O-])N1Cc2ccccc2CC2(CCCCN2CC2CCNCC2)C1 (stereo not drawn) | inactive
Cn1cccc1CN1CCC2(CC1)C(=NC1CCCCC1)NC(=O)N2c1cc(F)cc(F)c1 | inactive
O=c1[nH]c(C2CCCN(Cc3cccc(-c4cccs4)c3)C2)nc2ccc(F)cc12 (stereo not drawn) | inactive
CN1CCC2(Cc3ccccc3CN(C(=O)CCN)C2)C1 (stereo not drawn) | inactive
O=C(NC1CCNCC1)c1cc(C2CC2)nc2onc(C3CCCN3)c12 (stereo not drawn) | inactive
CC(=O)NC1CC2(CCN(C(=O)Cc3cnc[nH]3)CC2)c2ccccc21 (stereo not drawn) | inactive
CN1CC(=O)N(C2CCCNC2)Cc2c(NCCO)ncnc21 (stereo not drawn) | inactive

Structure (SMILES) | outcome
CN1CC(=O)N(C2CCNCC2)Cc2c1ncnc2N1CCCCC1 | inactive
CCOCCCNc1ncnc2c1CN(C1CCCNCC1)C(=O)CN2C (stereo not drawn) | inactive
COc1ccccc1C(=O)N1CCc2nc(C3CC3)nc(-c3ccc(Cl)cc3)c2C1 | inactive
NCCCC(=O)N1CCC2(CC1)CN(C(=O)Cc1ccc(Cl)cc1)CCO2 | inactive
O=C(O)CCC(=O)N1Cc2ccccc2CC2(CCCN2Cc2cccnc2)C1 (stereo not drawn) | inactive
CN1CC(=O)N(C2CCNCC2)Cc2c(NC3CCCCC3)ncnc21 | inactive
COc1ccc(CNc2ncnc3c2CN(C2CCCNC2)C(=O)CN3C)cc1OC (stereo not drawn) | inactive
CC(=O)NC1CC2(CCN(C(=O)CCCNC(=O)OC(C)(C)C)CC2)Oc2ccccc21 (stereo not drawn) | inactive
CCCN1CCCC12Cc1ccccc1CN(C(=O)CCCC(=O)O)C2 (stereo not drawn) | inactive
COc1ccc(-c2cc(C(=O)NC3CCNCC3)c3c(C4CCCN4)noc3n2)cc1 (stereo not drawn) | inactive
O=C1NCc2ccccc2CC12CCCN2Cc1ccc(Br)cc1 (stereo not drawn) | inactive
O=c1[nH]c(C2CCCN(Cc3ccc(-c4ccccc4)cc3)C2)nc2ccc(F)cc12 (stereo not drawn) | inactive
CC(C)NC(=O)NC1CC2(CCN(Cc3ccc(O)cc3)CC2)c2ccccc21 (stereo not drawn) | inactive
Cc1noc(C)c1S(=O)(=O)N1CCC(N2CCOC2=O)CC1 | inactive
Cc1cccc(N2Cc3c(NCCCOC(C)C)ncnc3N(C)CC2=O)c1 | inactive
O=C(c1ccccc1F)N1CC(Oc2ccc3c(c2)OCO3)C1 | inactive
CC1CCCCC1Nc1ncnc2c1CN(C1CCCNCC1)C(=O)CN2C (stereo not drawn) | inactive
NCc1cccc(-c2cncnc2)c1 | inactive
CCOCCNc1ncnc2c1CN(C1CCCNC1)C(=O)CN2C (stereo not drawn) | inactive
